Results taken from PubChem BioAssay (NCI).
Compounds without any hit were thinned out: in the full panel of roughly 83,000, 20% have a hit.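 96-well plates, one dose, 48 hours. Percent growth reported; active if below 10.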 Values without a mark were called inactive. Activity calls are given as the source filed them.

Legend:
Test in all cases: NCI-60 one-dose screen, 48 h (100 = growth as untreated, 0 = no growth, -100 = all killed)
Details in all cases: 10 µM unless noted
[1] = system: T-47D breast
[2] = system: BT-549 breast
[3] = system: MDA-MB-435 melanoma
[4] = system: SW-620 colon
[5] = system: MCF7 breast
[6] = system: HCT-116 colon
[7] = system: HCC-2998 colon
[8] = system: KM12 colon

## CCOC(=O)c1c(NCC(=O)Nc2cccc([N+](=O)[O-])c2)sc(C(C)=O)c1C
[1]
  growth: 34.6%
[2]
  growth: -40.7% (active)
[3]
  growth: -26% (active)
[4]
  growth: 3.65% (active)
[5]
  growth: -9.04% (active)
[6]
  growth: -14.3% (active)
[7]
  growth: -62.3% (active)
[8]
  growth: -7.12% (active)

## C#CCN(C)CCCOc1ccc(NCc2ccc(/C=C/C(=O)NO)cc2)cc1Cl
[1]
  growth: 1.04% (active)
[2]
  growth: 18.8%
[3]
  growth: -25.3% (active)
[4]
  growth: 10.1%
[5]
  growth: 10.4%
[6]
  growth: 9.47% (active)
[7]
  growth: -43.2% (active)
[8]
  growth: 5.72% (active)

## CC1(C)CC[C@]23CC[C@]4(C)[C@H](CC[C@@H]5[C@@]6(C)CC[C@H](N)C(C)(C)[C@@H]6CC[C@]54C)[C@H]2[C@H]1OC3
[1]
  growth: 88.1%
[2]
  growth: 88.9%
[3]
  growth: 90.6%
[4]
  growth: -44.3% (active)
[5]
  growth: -8.5% (active)
[6]
  growth: -82.7% (active)
[7]
  growth: -15.9% (active)
[8]
  growth: 18%

## O=C(Nc1ccc(Cl)c(C(F)(F)F)c1)Nc1ccc2oc(=O)ccc2c1
[1]
  growth: 8.73% (active)
[2]
  growth: 78.7%
[3]
  growth: 50.3%
[4]
  growth: 37.3%
[5]
  growth: 11.9%
[6]
  growth: 15.7%
[7]
  growth: 29.2%
[8]
  growth: 19.6%

## CCOC(=O)C1=C(C)NC(C)=C(C(=O)OCc2ccccc2)C1c1cccc(C#N)c1 (stereo not given)
[1]
  growth: 27%
[2]
  growth: 31.7%
[3]
  growth: -10.4% (active)
[4]
  growth: 29.7%
[5]
  growth: 21.2%
[6]
  growth: 13.2%
[7]
  growth: 70.8%
[8]
  growth: 25.5%

## C[C@H]1OCC2(CCN(c3cnc(C(=O)Nc4cc(F)cc5cccnc45)cn3)CC2)[C@H]1N
[1]
  growth: 35.3%
[2]
  growth: 91.5%
[3]
  growth: 79.7%
[4]
  growth: 4.8% (active)
[5]
  growth: 1.15% (active)
[6]
  growth: 13.9%
[7]
  growth: 78.3%
[8]
  growth: 82.5%

## CNC(=O)c1cc(N2CCc3cc(NC(=O)Nc4ccc(N5CCN(C)CC5)c(C(F)(F)F)c4)ccc32)ccn1
[1]
  growth: 81.4%
[2]
  growth: 84.9%
[3]
  growth: 82.3%
[4]
  growth: 3.68% (active)
[5]
  growth: -2.1% (active)
[6]
  growth: -47.2% (active)
[7]
  growth: 84.9%
[8]
  growth: 29.5%

## NS(=O)(=O)c1ccc(Nc2nc(N/N=C/c3ccc4c(c3)OCO4)nc(Nc3ccccc3)n2)cc1
[1]
  growth: 54.7%
[2]
  growth: 76.7%
[3]
  growth: 59.2%
[4]
  growth: 49.8%
[5]
  growth: 18.7%
[6]
  growth: 36.7%
[7]
  growth: 23.2%
[8]
  growth: 70.4%

## CCNC(=O)Oc1ccc(/C(=C(/C)c2ccc(OC)cc2)c2ccc(OCCN3CCCCCC3)cc2)cc1
[1]
  growth: 26.6%
[2]
  growth: 73.3%
[3]
  growth: 43.7%
[4]
  growth: -25.9% (active)
[5]
  growth: 8.81% (active)
[6]
  growth: 13.4%
[7]
  growth: 67.9%
[8]
  growth: 39.6%

## CN1CCN(CCNc2nc(-c3cccc(NS(=O)(=O)c4cccc5c(N(C)C)cccc45)c3)cs2)CC1
[1]
  growth: 39.6%
[2]
  growth: 58.6%
[3]
  growth: 66%
[4]
  growth: 70.5%
[5]
  growth: 11.1%
[6]
  growth: 32.2%
[7]
  growth: 49.5%
[8]
  growth: 77.3%

## CN1CCN(Cc2ccc(NC(=O)c3cncc(C#Cc4cnc5ccc(N6CCOCC6)nn45)c3)cc2C(F)(F)F)CC1
[1]
  growth: -5.39% (active)
[2]
  growth: -71.7% (active)
[3]
  growth: -65% (active)
[4]
  growth: -19.2% (active)
[5]
  growth: -69% (active)
[6]
  growth: -76.2% (active)
[7]
  growth: -33.2% (active)
[8]
  growth: -46.2% (active)

## C#CCOc1ccc(/C=N/Nc2nc(-c3ccc(OC)cc3)cs2)cc1
[1]
  growth: 68.7%
[2]
  growth: 89.1%
[3]
  growth: 79.3%
[4]
  growth: 93.3%
[5]
  growth: 69.8%
[6]
  growth: 71.4%
[7]
  growth: 103%
[8]
  growth: 78.8%

## CS(=O)(=O)c1ccc(/C(=N/N=C(N)N)c2ccc(Cl)cc2)cc1
[1]
  growth: 89%
[2]
  growth: 85%
[3]
  growth: 8.68% (active)
[4]
  growth: 74.6%
[5]
  growth: 32.8%
[6]
  growth: 73.8%
[7]
  growth: 91.2%
[8]
  growth: 72%

## CN1CCN(Cc2ccc(NC(=O)c3cncc(C#Cc4cnc5ccc(O[C@@H]6CCOC6)nn45)c3)cc2C(F)(F)F)CC1
[1]
  growth: -29.2% (active)
[2]
  growth: -81.9% (active)
[3]
  growth: -97.6% (active)
[4]
  growth: -28% (active)
[5]
  growth: -68.1% (active)
[6]
  growth: -73.1% (active)
[7]
  growth: -85% (active)
[8]
  growth: -82.4% (active)

## CN1c2ccccc2Sc2cc(/C=N/Nc3ccnc4cc(Cl)ccc34)ccc21
[1]
  growth: 87.4%
[2]
  growth: 99%
[3]
  growth: 62.9%
[4]
  growth: 84.8%
[5]
  growth: 49.4%
[6]
  growth: 57.3%
[7]
  growth: 110%
[8]
  growth: 86.8%

## Nc1nc(=O)n([C@H]2C[C@H](O)[C@@H](CO)O2)cc1C=O
[1]
  growth: 113%
[2]
  growth: 116%
[3]
  growth: 110%
[4]
  growth: 107%
[5]
  growth: 96.1%
[6]
  growth: 91.3%
[7]
  growth: 87.7%
[8]
  growth: 103%

## CCCCSC1=C(Cl)CN(c2ccc(Cl)cc2)C1=O
[1]
  growth: 72.7%
[2]
  growth: 112%
[3]
  growth: 107%
[4]
  growth: 104%
[5]
  growth: 26.2%
[6]
  growth: 93.4%
[7]
  growth: 107%
[8]
  growth: 98.7%

## C1=CC(c2nn3c(-c4ccccc4)nnc3s2)=Cc2ccccc2O1
[1]
  growth: 19.7%
[2]
  growth: 77.9%
[3]
  growth: 46.7%
[4]
  growth: 16.6%
[5]
  growth: 30.7%
[6]
  growth: 41.1%
[7]
  growth: 97%
[8]
  growth: 85.5%

## CCCNNC(=O)c1ccc(-c2ccc(NC(=O)CCCCCCC(=O)N[C@H](C(=O)N3C[C@H](O)C[C@H]3C(=O)N[C@@H](C)c3ccc(-c4scnc4C)cc3)C(C)(C)C)cc2)cc1
[1]
  growth: 9.23% (active)
[2]
  growth: 50.5%
[3]
  growth: 8.72% (active)
[4]
  growth: 12.1%
[5]
  growth: 12%
[6]
  growth: 7.95% (active)
[7]
  growth: 19.4%
[8]
  growth: 26.7%

## CC1=C(C)C(=O)C(Nc2ccc(C)cc2)=C(Br)C1=O
[1]
  growth: 15.7%
[2]
  growth: 104%
[3]
  growth: 103%
[4]
  growth: 103%
[5]
  growth: 76%
[6]
  growth: 35.4%
[7]
  growth: 104%
[8]
  growth: 104%

## Brc1cccc(-c2cc(-c3cnc4c(c3)OCCO4)n[nH]2)c1
[1]
  growth: 40.2%
[2]
  growth: 67.3%
[3]
  growth: -29.3% (active)
[4]
  growth: 25.3%
[5]
  growth: 10%
[6]
  growth: 27.4%
[7]
  growth: 46.7%
[8]
  growth: 41.6%

## O=S(=O)(NCCCNc1nccc(-c2[nH]c(-c3ccccc3)nc2-c2ccc(F)c(O)c2)n1)c1ccc(C(F)(F)F)cc1
[1]
  growth: 50.7%
[2]
  growth: 55.9%
[3]
  growth: -40.6% (active)
[4]
  growth: 59.8%
[5]
  growth: 7.95% (active)
[6]
  growth: 19.1%
[7]
  growth: 97.8%
[8]
  growth: 36.6%

## Cc1csc(/N=C(N)/N=C(\N)c2cccc(C#N)c2)n1
[1]
  growth: 79.7%
[2]
  growth: 73.1%
[3]
  growth: -6.51% (active)
[4]
  growth: 44.4%
[5]
  growth: 77.7%
[6]
  growth: 49.7%
[7]
  growth: 87.7%
[8]
  growth: 46.4%

## CN1CCC[C@]2(C)[C@H]3CC[C@@H]4[C@@H]5[C@H]6OC[C@@]5(CCC6(C)C)CC[C@@]4(C)[C@]3(C)CC[C@H]2C1(C)C
[1]
  growth: 54.9%
[2]
  growth: 96.8%
[3]
  growth: 69.8%
[4]
  growth: 23.2%
[5]
  growth: 8.03% (active)
[6]
  growth: 15.4%
[7]
  growth: 45.8%
[8]
  growth: 79.1%

## O=C(N/N=C\c1ccc([N+](=O)[O-])cc1)c1ccc2nc(-c3ccc(Br)cc3)[nH]c2c1
[1]
  growth: 9.87% (active)
[2]
  growth: 6.72% (active)
[3]
  growth: 23.9%
[4]
  growth: 5.34% (active)
[5]
  growth: -4.44% (active)
[6]
  growth: -37.2% (active)
[7]
  growth: 5.66% (active)
[8]
  growth: 11.7%

## COc1cc(OC)cc(-c2cc(-c3c[nH]c4ccccc34)nc(-c3c[nH]c4ccccc34)c2C#N)c1
[1]
  growth: 98.3%
[2]
  growth: 104%
[3]
  growth: 99.4%
[4]
  growth: 103%
[5]
  growth: 90.7%
[6]
  growth: 101%
[7]
  growth: 113%
[8]
  growth: 98.7%

## Cc1ccc([C@H]2c3[nH]c4ccccc4c3C[C@H]3C(=O)N(CCCCCCC(=O)NO)CC(=O)N23)s1
[1]
  growth: 37.3%
[2]
  growth: 90.9%
[3]
  growth: 45.2%
[4]
  growth: 51.9%
[5]
  growth: 32.8%
[6]
  growth: 23.7%
[7]
  growth: 82.4%
[8]
  growth: 74.3%

## C#CCOc1ccc(-c2csc(NC(=O)C=C)n2)cc1NS(=O)(=O)c1cccc2c(N(C)C)cccc12
[1]
  growth: 60.7%
[2]
  growth: 58.6%
[3]
  growth: 14.7%
[4]
  growth: 10.3%
[5]
  growth: 4.46% (active)
[6]
  growth: -72.2% (active)
[7]
  growth: 78.4%
[8]
  growth: 63.1%

## CN1CCN(Cc2ccc(NC(=O)c3cncc(C#Cc4cnc(N)nc4)c3)cc2C(F)(F)F)CC1
[1]
  growth: 19%
[2]
  growth: 38.5%
[3]
  growth: 12.9%
[4]
  growth: 10.4%
[5]
  growth: 27.6%
[6]
  growth: 3.4% (active)
[7]
  growth: 42.5%
[8]
  growth: 9.4% (active)

## CC[C@]12CC(C(=O)OC)=C3Nc4ccccc4[C@@]34CCN(C14)[C@@H]1c3cc4c(cc3O[C@@H]1[C@H]2O)NC1=C(C(=O)OC)C[C@@]2(CC)C3N(CC[C@@]143)C[C@H]1O[C@H]12 (stereo not given in full)
[1]
  growth: 18.2%
[2]
  growth: 33.9%
[3]
  growth: -10.9% (active)
[4]
  growth: 23.5%
[5]
  growth: 4.36% (active)
[6]
  growth: 2.44% (active)
[7]
  growth: -41.3% (active)
[8]
  growth: 13.4%
